# Measured values: PubChem BioAssay (NCATS)
# Records with an inconclusive call do not appear. Calls of active or inactive are those of the source. Unless noted, the call rests on the fitted dose curve; in most records, active means well fitted curve in the direction sought with a large enough effect; inconclusive means small, poorly fitted or top-dose-only effect, or another doubt; inactive means no such curve, though single readings can be large; an effect the other way counts as inactive or inconclusive.
# Legend:
# [1] = P-glycoprotein substrates identified in KB-8-5-11 adenocarcinoma cell line, qHTS therapeutic library screen (AID 1346987); further: nearly all actives have a fitted effect of over 65% in size; further: potency means the concentration at half of the fitted maximal effect
# In short: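 KB-8-5-11: colchicine-selected sub-line of KB-3-1 over-expressing P-gp; assay medium lacked colchicine. 72 h drug exposure at 37 degree C, CellTiter-Glo.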
# [2] = test system: Zika virus NS2B-NS3 protease (unlinked complex); assay: Primary screen GU Rhodamine qHTS for Zika virus inhibitors: Unlinked NS2B-NS3 protease assay (AID 1347159); further: on the % scale 0 is the no-effect control and ±100 the full control effect; nearly all actives have a fitted effect of over 60% in size
# In short: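 Compounds, tested up to 114 microM, were incubated for 15 minutes with 25 nM unlinked NS2B-NS3 protease at pH 8.0. Cleavage of 1.5 microM Rhodamine110 substrate was then followed by fluorescence for 15 minutes.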
# NIH3T3 = assay: Cytotoxic Profiling of Annotated Libraries Using Quantitative High-Throughput Screening (AID 1296008); conditions: Five cell lines viability, CellTiter-Glo ATP luminescence, 48-72 h; max response: stronger effect = lower value; further: nearly all actives have a fitted effect of over 60% in size; further: potency means the concentration at half of the fitted maximal effect; on max response: on the % scale 0 is the no-effect control and ±100 the full control effect
# In short: (§1)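 Cytotoxicity was measured as CellTiter-Glo ATP luminescence, read after 10 min at room temperature. Compound treatment of the cells lasted 48 or 72 hr at 37 degrees Celsius in a qHTS format.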
# PA-1 = assay: Primary qHTS to identify gynecologic anti-cancer compounds using libraries of approved drugs and bioactive compounds (AID 1345084); conditions: Gynecologic cancer cell panel viability, ATPlite luminescence, 48 h; series mostly up to 57.5 µM; further: nearly all actives have a fitted effect of over 55% in size; further: potency means the concentration at half of the fitted maximal effect
# In short: (§2)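 Five-concentration response, 48 h; readout is ATP-driven luciferase luminescence.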
# SKOV3 = assay: as above; conditions: Gynecologic cancer cell panel viability, ATPlite luminescence, 48 h; series mostly up to 57.5 µM
# In short: as §2
# HaCat = assay: Cytotoxic Profiling of Annotated Libraries Using Quantitative High-Throughput Screening (AID 1296008); conditions: Five cell lines viability, CellTiter-Glo ATP luminescence, 48-72 h; max response: stronger effect = lower value; further: nearly all actives have a fitted effect of over 60% in size; further: potency means the concentration at half of the fitted maximal effect; on max response: on the % scale 0 is the no-effect control and ±100 the full control effect
# In short: as §1
# [3] = Confirmatory screen NINDS Rhodamine qHTS for Zika virus inhibitors (AID 1347161);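 further: purified Zika NS2B-NS3 protease with linked NS2B cofactor domain and Rhodamine110 peptide substrate; plate controls were no-inhibitor control for no effect and no-enzyme control for full effect; nearly all actives have a fitted effect of over 60% in size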
# In short: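 Single-chain NS2B-NS3 protease, 25 nM, pH 8.0; compounds preincubated 15 min. Activity: Rhodamine110 release from 1.5 microM substrate over 15 min, room temperature, data fitted to 4-parameter Hill.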
# [4] = Tertiary RLuc qRT-PCR qHTS assay for Zika virus inhibitors (AID 1347169); further: top concentration of the series differs between compounds; on the % scale 0 is the no-effect control and ±100 the full control effect; nearly all actives have a fitted effect of over 55% in size
# In short: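 Vero, 1,000 cells/well, o/n 37 C; cpd pinned in DMSO; ZIKV-RLuc Cambodian, MOI 1-2, 48-72 h 37 C; live-cell RLuc substrate, lum read at 1-1.5 h.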
# [5] = qHTS to identify inhibitors of the type 1 interferon - major histocompatibility complex class I in skeletal muscle: primary screen against the NCATS Mechanism Interrogation Plate v5.0 (MIPE) Libary (AID 1347411);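 further: plate controls were vehicle for no effect and reference inhibitor for full effect; nearly all actives have a fitted effect of over 65% in size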
# In short: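 Immortalized human C25cl48 myoblasts with HiBit knocked into endogenous HLA-B*08:01 were stimulated with 4.0 ng/ml IFN-beta and exposed to compounds (11-point 1:3 titration, top 46 uM final) for 24 hrs at 37 C; HiBiT lytic luminescence measured.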
# [6] = target: Catechol O-methyltransferase (Homo sapiens) (UniProt P21964); assay: Confirmatory Screen for Target Class Profiling of Small Molecule Inhibitors of Methyltransferases (AID 1745852); conditions: MTase-Glo luminescence, SAH detection, recombinant enzyme; measured here: COMT max response; stronger effect = lower value; on activity change, negative = inhibition: on the % scale 0 is the no-effect control and ±100 the full control effect
# [7] = target: Guanidinoacetate N-methyltransferase (Homo sapiens) (UniProt Q14353); assay: as above; conditions: activity change, negative = inhibition: at 57.3 µM (top of the series) unless noted
# [8] = target: Nicotinamide N-methyltransferase (Homo sapiens) (UniProt P40261); assay: as above; conditions: MTase-Glo luminescence, SAH detection, recombinant enzyme; measured here: NNMT max response; stronger effect = lower value
# [9] = target: Phenylethanolamine N-methyltransferase (Homo sapiens) (UniProt P11086); assay: as above; conditions: MTase-Glo luminescence, SAH detection, recombinant enzyme; measured here: PNMT max response; stronger effect = lower value
# [10] = qHTS drug screen for cell cycle checkpoint inhibitors in PARPi-resistant BRCA-mutant ovarian cancer cell lines. (AID 1963452; calls by dose curve); conditions: PEO1/OlaR viability, CellTiter-Glo luminescence, 96 h, stronger effect = lower value
# In short: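 PEO1, PEO4 and PEO1/OlaR ovarian cancer cells, 600 per well, exposed 96 h at 37C to a dilution series. Viability read by CellTiter-Glo luminescence, normalized to DMSO and empty wells; activity summarized as Z-AUC.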
# [11] = target: Cytochrome P450 2C9 (Homo sapiens) (UniProt P11712); assay: Cytochrome P450 family 2 subfamily C member 9 (CYP2C9) small molecule antagonists: luciferase biochemical (cell-free) qHTS assay (AID 1645842; active means well fitted curve in the direction sought with a large enough effect in the repeat runs; an effect the other way counts as inactive or inconclusive; further: potency means the concentration at half of the fitted maximal effect; nearly all actives have a fitted effect of over 55% in size)
# In short: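 Luminescence, after 20 min with luciferin detection reagent, reflected CYP2C9 turnover during a 1 h NADPH-driven reaction at 37C. Enzyme-substrate mix contained 0.4% bovine serum albumin and was preincubated with compound 10 min at room temperature.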
# [12] = measured here: PEO1 parental Z-AUC
# Cytochrome P450 2C9 (Homo sapiens), sequence (P11712 whole entry, looked up): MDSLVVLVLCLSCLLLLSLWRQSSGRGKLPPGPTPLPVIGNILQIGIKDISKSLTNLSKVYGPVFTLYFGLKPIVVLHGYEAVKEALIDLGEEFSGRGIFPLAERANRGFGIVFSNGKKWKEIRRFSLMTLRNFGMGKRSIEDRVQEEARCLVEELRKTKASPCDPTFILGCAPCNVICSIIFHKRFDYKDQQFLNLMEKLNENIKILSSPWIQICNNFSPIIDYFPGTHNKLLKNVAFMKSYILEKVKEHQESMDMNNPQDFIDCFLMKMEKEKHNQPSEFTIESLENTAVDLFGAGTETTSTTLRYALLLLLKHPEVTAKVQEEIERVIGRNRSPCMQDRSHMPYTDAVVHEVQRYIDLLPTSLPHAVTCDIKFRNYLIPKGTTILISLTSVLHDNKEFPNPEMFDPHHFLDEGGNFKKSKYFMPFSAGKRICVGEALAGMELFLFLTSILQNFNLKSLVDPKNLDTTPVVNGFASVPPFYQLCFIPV
# Nicotinamide N-methyltransferase (Homo sapiens), sequence (P40261 whole entry, looked up): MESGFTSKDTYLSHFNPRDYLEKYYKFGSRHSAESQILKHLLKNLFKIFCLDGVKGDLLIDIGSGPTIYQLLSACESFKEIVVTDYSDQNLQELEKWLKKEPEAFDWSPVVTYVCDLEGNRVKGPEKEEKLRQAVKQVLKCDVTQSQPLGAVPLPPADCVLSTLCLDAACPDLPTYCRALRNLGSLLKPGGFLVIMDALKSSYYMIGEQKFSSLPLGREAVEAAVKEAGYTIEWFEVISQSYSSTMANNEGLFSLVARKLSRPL
# Catechol O-methyltransferase (Homo sapiens), sequence (P21964 whole entry, looked up): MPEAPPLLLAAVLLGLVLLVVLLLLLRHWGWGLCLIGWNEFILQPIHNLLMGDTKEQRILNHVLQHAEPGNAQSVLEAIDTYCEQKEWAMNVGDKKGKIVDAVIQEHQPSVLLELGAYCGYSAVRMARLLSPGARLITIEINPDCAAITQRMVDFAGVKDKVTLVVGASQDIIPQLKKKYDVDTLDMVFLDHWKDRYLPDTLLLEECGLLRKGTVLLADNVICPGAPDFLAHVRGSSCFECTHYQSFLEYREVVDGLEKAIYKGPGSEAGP
# Phenylethanolamine N-methyltransferase (Homo sapiens), sequence (P11086 whole entry, looked up): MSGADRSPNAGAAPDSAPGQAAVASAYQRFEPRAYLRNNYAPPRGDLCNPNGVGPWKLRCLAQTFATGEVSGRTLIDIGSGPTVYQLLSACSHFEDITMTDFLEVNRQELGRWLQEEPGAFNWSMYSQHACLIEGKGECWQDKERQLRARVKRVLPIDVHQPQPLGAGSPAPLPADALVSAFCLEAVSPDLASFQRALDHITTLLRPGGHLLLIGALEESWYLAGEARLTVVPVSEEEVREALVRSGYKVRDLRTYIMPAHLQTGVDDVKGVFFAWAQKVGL
structure (smiles),measurement,setting,value
C=C(C)C(=O)O[C@H]1[C@H]2C(=C)C(=O)O[C@@H]2C[C@@H](C)/C=C\C(=O)[C@](C)(O)[C@@H]1OC(C)=O,Potency,[1],2.82 µM (active)
same,Potency,[2],inactive
same,Potency,NIH3T3,7.09 µM (active)
same,Potency,PA-1,10 µM (active)
same,Potency,SKOV3,11.2 µM (active)
Cc1cc2nc(NCCCO)n(CC(=O)c3cc(C(C)(C)C)c(O)c(C(C)(C)C)c3)c2cc1C,Potency,[1],18.4 µM (active)
same,Potency,[2],inactive
same,max response,HaCat,-19.8% (inactive)
same,Potency,PA-1,inactive
CC1OC2O[C@H]3[C@@H](OCC(O)[C@H]3O)OC(=O)C34CCC(C)(C)CC3C3=CCC5C6(C)CC(O)C(OC7OC(CO)C(O)C(O)C7O[C@@H]7OC[C@H](OC(=O)CC(C)(O)CC(=O)OC1C(OC1OCC(O)C(O)C1O)C2O)[C@@H](O)[C@H]7O)C(C)(CO)C6CCC5(C)C3(C)CC4 (some centres undefined),max response,NIH3T3,-22% (inactive)
CN[C@@H]1[C@@H](O)[C@@H](O[C@@H]2[C@@H](O)[C@H](O[C@H]3O[C@@H]([C@@H](C)NC)CC[C@H]3N)[C@@H](N)C[C@H]2N)OC[C@]1(C)O,Potency,[2],inactive
same,Potency,PA-1,inactive
same,Potency,SKOV3,inactive
CC1(CO)CCCC2(C)C1C(OC(=O)c1ccccc1)C=C1C(=O)OCC12O (centres undefined),Potency,NIH3T3,12.8 µM (active)
CS(=O)(=O)c1ccc(-c2cn3ccccc3n2)cc1,Potency,[3],inactive
same,Potency,[4],inactive
same,Potency,PA-1,17.8 µM (active)
same,Potency,SKOV3,8.91 µM (active)
CC1CCCC(SCC(O)C(=O)O)CC(=O)c2c(O)cc(O)cc2CC(=O)O1 (centres undefined),max response,HaCat,-1.3% (inactive)
CNCCN(C)Cc1cn[nH]c1-c1ccc(OC2CC(OCCC3CCOCC3)C2)cc1 (centres undefined),Potency,[5],inactive
same,activity,[6],0.741%
same,"activity change, negative = inhibition",[7],7.78%
same,activity,[8],-3.1%
same,activity,[9],-1.61%
same,Z-AUC,[10],-0.683 (inactive)
same,Z-AUC,[10]; [12],-1
same,Z-AUC,[10]; measured here: PEO4 Z-AUC,-0.979
same,max response,NIH3T3,-20% (inactive)
COc1cc(N2CCN(C(C)=O)CC2)ccc1Nc1ncc(Cl)c(Nc2ccc(N3CCN(C(C)=O)CC3)cc2OC)n1,Potency,[1],20.6 µM (active)
same,Potency,[2],inactive
same,Potency,[11],5.35 µM (active)
same,Z-AUC,[10],0.859 (inactive)
same,Z-AUC,[10]; [12],0.393
same,Z-AUC,[10]; measured here: PEO4 Z-AUC,0.132
same,Potency,NIH3T3,4.11 µM (active)
CO[C@@H]1[C@@H](O[C@H]2O[C@@H](C)[C@H](O[C@@H]3C[C@](C)(O)[C@H](O)[C@@H](C)O3)[C@@H](N(C)C)[C@@H]2O)[C@@H](CC=O)C[C@@H](C)[C@@H](O[C@H]2CC[C@H](N(C)C)[C@H](C)O2)/C=C/C=C/C[C@@H](C)OC(=O)C[C@H]1O,Potency,[2],inactive
same,Potency,PA-1,inactive
same,Potency,SKOV3,inactive
COc1c(N2CC3CCCNC3C2)c(F)cc2c(=O)c(C(=O)O)cn(C3CC3)c12 (centres undefined),Potency,[2],inactive
same,Potency,PA-1,inactive
same,Potency,SKOV3,inactive
Cc1cc(C)c(-c2csc(NC(=O)c3ccccc3)n2)c(C)c1,Potency,NIH3T3,8.2 µM (active)
same,Potency,SKOV3,25.1 µM (active)
CC[C@H]1OC(=O)[C@H](C)[C@@H](O[C@H]2C[C@@](C)(OC)[C@@H](O)[C@H](C)O2)[C@H](C)[C@@H](O[C@@H]2O[C@H](C)C[C@H](N(C)C)[C@H]2O)[C@](C)(O)C[C@@H](C)/C(=N/OCOCCOC)[C@H](C)[C@@H](O)[C@]1(C)O,Potency,[1],inactive
same,Potency,[2],inactive
same,Potency,PA-1,inactive
same,Potency,SKOV3,inactive
Cc1cc(CS(=O)(=O)c2ccccc2)cc(OCc2ccc(CN3CCC[C@@H]3CO)cc2)c1,Potency,[5],inactive
same,Z-AUC,[10],0.153 (inactive)
same,Z-AUC,[10]; [12],0.253
same,Z-AUC,[10]; measured here: PEO4 Z-AUC,0.0408
same,Potency,NIH3T3,20.6 µM (active)
CC(=O)N[C@@H](CC(=O)O)C(=O)N[C@@H](CCC(=O)O)C(=O)N[C@H](C(=O)N[C@@H](CC(=O)O)C(=O)Nc1ccc2c(C)cc(=O)oc2c1)C(C)C,Potency,[2],inactive
same,max response,HaCat,-44.8% (inactive)
